Potency and affinity values are given separately. Activity calls are given as the source filed them.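 The calls were made as follows: active = compounds lowering cell ATP signal with a fitted half-effect dose at most twice the top valid dose; inconclusive = flat curve with 30 to 70% signal loss, or bad fit; inactive = wrong direction, flat within 30%, or weaker than limit.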

The experiment in a line: viability loss in HEK293 kidney cells – cell-based, cherry-picks, set 5, cytotoxicity control, dose response (AID 1053117).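 Also: more negative means greater loss of ATP signal and more cytotoxicity.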 The settings on record: HEK293T viability, CellTiter-Glo ATP luminescence, 72 h; series mostly up to 26 µM.
For `CS(=O)(=O)N1CCN(c2ccc(NC(=O)c3ccc([N+](=O)[O-])o3)cc2)CC1`, the result was inactive.
For `CN(C)C(=O)c1ccc(-c2ccc3c(c2)[C@H]2[C@H](CCN2C(=O)c2ccc(F)cc2)[C@@H](CO)N3C)cc1` the value was “inactive”; for `O=C(NCCS(=O)(=O)N1CCN(c2ccc(F)cc2)CC1)c1ccc(Br)o1`, “inactive”.
Next, `O=C(Nc1ccccc1F)N1C[C@@H]2[C@H](c3ccccc31)[C@H](CO)N2C(=O)C1CC1`: “inactive”.
